The values below come from PubChem BioAssay AID652040 (Broad Institute, 2013).

Entries with a potency or affinity are not part of this list. Active and inactive are the calls of the source.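 How the source made its calls: active means falling luciferase signal whose fitted half-maximal concentration is at most twice the top tested dose; inconclusive means flat inhibition between 30 and 70% or a poor curve fit; inactive means the rest.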

The assay can be described thus: off-target signal loss in HeLa-CEM21 co-culture – HeLa F-luc CTL cells, cherry-picked, counter-screen for HIV-1 Env fusion inhibitor project, dose response (AID 652040).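 Further: more negative values mean stronger loss of luciferase signal.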 The note with it: HeLa-F-luc CTL cells with CEM21, firefly luciferase counterscreen; series mostly up to 35 µM.
Take `CCCc1cc(=O)n2[nH]cc(-c3ccc(Cl)cc3)c2n1`: the call was inactive.

Turning to `CCc1ccc(C(=O)CN2C(=O)NC(C)(c3ccc(C)cc3)C2=O)cc1` (stereo not given), the compound was called inactive.

Turning to `COc1ccc(NS(=O)(=O)c2cccc(C(=O)NNC(=O)CNC(=O)c3ccc(C)cc3)c2)cc1`, the outcome was inactive.

`CCCCS(=O)(=O)N1CCN(C(=O)C(=O)c2cccc(C(F)(F)F)c2)CC1`: the compound was classed as inactive.

Turning to `O=S(=O)(NCCc1csc(-c2cccnc2)n1)c1ccc(Cl)s1`, the call was inactive.

Turning to `COC(=O)C[C@H]1C=C[C@H](NC(=O)c2ccccn2)[C@@H](CO)O1`, the compound was called inactive.

Take `C[C@H](CO)N1C[C@H](C)[C@@H](CN(C)C(=O)NC2CCCCC2)Oc2c(cccc2N(C)C)C1=O`: the compound was called inactive.

On to `O=C(NCCCc1nc2ccccc2[nH]1)c1ccco1`, for which the call was inactive.

On to `O=C(Cc1ccc(Cl)cc1Cl)Nc1ccncc1`, for which the compound was classed as inactive.

On to `CC1CN(S(=O)(=O)c2cc(C(=O)NCCC3=CCCCC3)ccc2Cl)CC(C)O1` (stereo not given), for which the compound was called inactive.

For `O=C(OCCOc1cccc(Cl)c1)c1cc(S(=O)(=O)N2CCCCC2)ccc1N1CCOCC1`, the compound was called inactive.

Take `O=C(CN1CCN(Cc2ccc(Cl)cc2)C1=O)NCCCN1CCN(c2ccc(F)cc2)CC1`: the outcome was inactive.

For `CCOC(=O)[C@@H]1[C@H]2COc3cc(OC)ccc3[C@H]2N2C(=O)N(c3cccc(F)c3)C(=O)[C@@]12C`, the compound was classed as inactive.

As to `Cc1[nH]c2ccccc2c1/C=N\NC(=O)c1ccccc1Cl`, the call was inactive.

Take `Cc1oc(-c2ccc(Cl)cc2)nc1CN1CCCC(C(=O)NCc2cccnc2)C1` (stereo not given): the outcome was inactive.

Turning to `COc1cc(-c2c(-c3cc(OC)c(OC)c(OC)c3)noc2C)ccc1F`, the compound was classed as inactive.

For `CCC12CN(S(=O)(=O)c3ccc(C)cc3)CC(CC)(CN(S(=O)(=O)c3ccc(C)cc3)C1)C2=O`, the result was inactive.

As for `CCc1nc2ccccc2c(C(=O)OCC(=O)Nc2cccc(S(=O)(=O)N3CCOCC3)c2)c1C`, the outcome was inactive.

Take `Cc1ccc(-n2nnnc2-c2cnn(-c3ccc(F)cc3)c2C(F)(F)F)cc1`: the compound was classed as inactive.

Consider `CCN1CCN(S(=O)(=O)c2ccc(Cl)c(C(=O)Nc3ccccc3N3CCCC3)c2)CC1`, for which the call was inactive.

`Clc1ccc2c(c1)C(C1=NCCN1)c1ccccc1CS2` (stereo not given): the outcome was inactive.

In the case of `O=C(Nc1cccc(C(F)(F)F)c1)c1ccc(Cn2cc(Br)cn2)o1`, the compound was called inactive.

Turning to `O=C(NCc1ccccc1)[C@@H]1CCCN1C(=O)[C@@H]1CCCN1C(=O)c1cccc2ccccc12`, the call was inactive.

For `O=C(NNC(=O)C(c1ccccc1)c1ccccc1)c1ccccn1`, the outcome was inactive.

On to `N#Cc1c(NCc2ccccc2)ccnc1NCc1cccnc1`, for which the outcome was inactive.

Turning to `CCc1nc(N2CCCCC2)c2oc3ccccc3c2n1`, the compound was classed as inactive.

`COc1ccc(NC(=O)CN2CCC(C(N)=O)(N3CCCCC3)CC2)cc1`: the outcome was inactive.

Consider `COc1ccc(-c2cc(C(=O)NNC(=S)NC(=O)c3c(-c4ccccc4)noc3C)[nH]n2)cc1`, for which the compound was classed as inactive.

Consider `COc1ccc(NC(=O)C2(C)CCN2Cc2ccccc2OC(F)F)cc1OC` (stereo not given), for which the result was inactive.

Take `Cn1c(CN2CCCCC2)nc2cc(NC(=O)c3ccc(Cl)cc3)ccc21`: the call was inactive.

With `CC(C)n1c(NCCc2ccccc2)nc2c1c(=O)n(C)c(=O)n2C`, the outcome was inactive.

For the compound `COc1ccc(-c2cc(C3CCN(c4cc(Cl)nc(N)n4)CC3)[nH]n2)cc1`, the result was inactive.

Regarding `CCN(CC)CCN(C(=O)c1cc(Cl)sc1Cl)c1nc2cc3c(cc2s1)OCO3`, the result was inactive.

On to `COC(=O)C1CCN(C(=O)COC(=O)c2cc(S(=O)(=O)N3CCOCC3)ccc2C)CC1`, for which the compound was classed as inactive.

As for `Cc1ccc(-n2nnnc2SCn2nnc3ccccc3c2=O)c(C)c1`, the result was inactive.

Consider `C=CCOc1c(Br)cc(CNc2ccc(NC(=O)C(C)C)c(OC)c2)cc1OC`, for which the call was inactive.

On to `Cc1cccc(N2CCN(C(=O)CCCSc3nc4ccccc4[nH]3)CC2)c1C`, for which the compound was classed as inactive.

Consider `C[C@H]1NC(=O)[C@@]2(C)[C@H](c3ccccc3)[C@H]3COc4ccccc4[C@@H]3N2C1=O`, for which the compound was called inactive.

In the case of `CCCc1cc(C(=O)NCc2ccc(OC)cc2)no1`, the result was inactive.

As for `Cc1ccc(NC(=O)c2ccc(CN3CCc4ccccc4C3)cc2)cc1`, the outcome was inactive.
